Rows were chosen to be rich in hits. Some 2.4% of all compounds tested hit in one or more screens of this group.
miR122 inh = blocks miR-122 activity in Huh7 sensor cells; Huh7 miR-122 Renilla luciferase sensor, 48 h; neutral wells = 0, positive control = 100; activation (reporter increase), % at 12.5 µM; hit rate 0.3% among 340,000;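 active = mean replicate activation score at least 90 and every replicate individually at or above 90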;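 also: higher luciferase means less miR-122 activity so hits act as miR-122 inhibitors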
NSD2 HMT inh = blocks human histone methyltransferase NSD2; inhibition, % at 12.5 µM; NSD2 peptide methylation, AlphaScreen, 120 min; O96028; hit rate 0.54% among 310,000
Target sequence (O96028 whole entry, looked up): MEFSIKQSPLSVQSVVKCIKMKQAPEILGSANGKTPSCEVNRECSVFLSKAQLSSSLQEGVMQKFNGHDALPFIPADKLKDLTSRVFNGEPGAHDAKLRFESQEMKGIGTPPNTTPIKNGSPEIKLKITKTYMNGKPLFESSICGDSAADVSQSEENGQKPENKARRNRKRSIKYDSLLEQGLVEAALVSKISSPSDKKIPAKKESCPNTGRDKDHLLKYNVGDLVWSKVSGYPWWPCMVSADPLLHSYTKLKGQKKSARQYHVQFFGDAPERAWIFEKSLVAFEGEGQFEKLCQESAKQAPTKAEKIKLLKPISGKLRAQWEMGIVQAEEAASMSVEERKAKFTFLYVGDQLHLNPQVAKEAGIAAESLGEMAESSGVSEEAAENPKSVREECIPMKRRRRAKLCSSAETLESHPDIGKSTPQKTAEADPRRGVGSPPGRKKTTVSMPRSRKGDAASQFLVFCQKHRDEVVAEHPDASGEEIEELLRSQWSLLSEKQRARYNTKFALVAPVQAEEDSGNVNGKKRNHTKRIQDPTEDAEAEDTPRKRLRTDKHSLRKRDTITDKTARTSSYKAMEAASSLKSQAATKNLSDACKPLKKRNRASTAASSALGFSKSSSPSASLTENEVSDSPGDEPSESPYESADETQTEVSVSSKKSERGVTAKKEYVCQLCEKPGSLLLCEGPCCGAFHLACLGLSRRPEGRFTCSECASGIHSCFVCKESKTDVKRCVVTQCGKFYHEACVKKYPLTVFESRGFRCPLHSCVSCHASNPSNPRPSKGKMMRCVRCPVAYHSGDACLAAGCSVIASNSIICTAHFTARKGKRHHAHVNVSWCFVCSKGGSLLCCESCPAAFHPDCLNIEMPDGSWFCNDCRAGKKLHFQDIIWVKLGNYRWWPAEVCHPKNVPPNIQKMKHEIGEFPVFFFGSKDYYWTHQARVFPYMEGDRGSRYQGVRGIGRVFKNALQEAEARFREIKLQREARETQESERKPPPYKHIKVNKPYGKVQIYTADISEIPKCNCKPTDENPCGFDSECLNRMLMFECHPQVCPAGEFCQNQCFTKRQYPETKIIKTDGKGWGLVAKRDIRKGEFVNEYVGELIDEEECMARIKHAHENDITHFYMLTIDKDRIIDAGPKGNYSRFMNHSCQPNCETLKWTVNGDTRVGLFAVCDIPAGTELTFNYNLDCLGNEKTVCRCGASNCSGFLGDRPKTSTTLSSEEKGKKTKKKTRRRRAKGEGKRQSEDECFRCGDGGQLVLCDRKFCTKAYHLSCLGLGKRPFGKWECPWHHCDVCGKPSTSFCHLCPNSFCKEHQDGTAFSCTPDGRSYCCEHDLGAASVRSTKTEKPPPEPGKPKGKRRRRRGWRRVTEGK
Dyrk1A ADPGlo = inhibitors of rat Dyrk1A kinase; inhibition, % at 12.5 µM; hit rate 0.43% among 310,000; ADP-Glo luminescence, NFATc1 peptide; Q63470
GSIS activator = GLuc luminescence reporter in INS-1E cells, primary screen for activators of glucose-dependent secretion of insulin; activation, % at 16.6 µM; hit rate 0.61% among 370,000; INS-1E GLuc reporter insulin secretion, 2-3 h;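 active = lowest replicate activation of at least 40%, so every replicate reaches that level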
Wnt bcat act = activates Wnt/beta-catenin signaling in a reporter cell assay; hit rate 1.2% among 300,000; activation, % at 9.35 µM; activator, plate reader; in the data active = activation above about 30%, passing the limit was not always enough
MITF act = activators of MITF-driven TRPM1 promoter activity in SK-MEL-5 cells. SK-MEL-5 TRPM1-promoter luciferase, 24 h; % of positive control, neutral wells = 0. activation, % at 12.5 µM. hit rate 0.75% among 300,000. AID 588334;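 active = mean activation of at least 80% with every replicate also reaching 80%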
Hits are given with their value; i = inactive; ? = inconclusive; nt = not tested or not shown; [ ] = remark or other dose. Rule as the data show it, unless noted: active = inhibition above about 50%; inactive = the rest.

SMILES	miR122 inh	NSD2 HMT inh	Dyrk1A ADPGlo	GSIS activator	Wnt bcat act	MITF act
O=C(NC1CCC1)[C@H]1[C@H](CO)[C@H]2Cn3c(ccc(-c4ccncc4)c3=O)[C@@H]1N2CC1CC1	i	nt	nt	i	nt	nt
C[C@@H]1CN([C@H](C)CO)S(=O)(=O)c2ccc(-c3ccccc3)cc2O[C@@H]1CN(C)C(=O)c1ccccc1F	i	nt	nt	i	nt	nt
CN(C)/N=C/C=C1\CC/C(=C\c2ccc(Br)cc2)C1=O	i	i	i	nt	i	i
O=C1CCN(CCc2ccccc2)CCN1[C@H](CO)c1ccccc1	i	nt	i	nt	i	i
O=C1CCc2cc(S(=O)(=O)N3CCN(c4ccc(F)cc4)CC3)cc3c2N1CC3	i	i	i	47.3	i	i
COc1ccc(CNC(=O)CCC(=O)c2ccc(F)cc2)cc1OC	i	i	i	nt	i	i
O=C(N/N=C/c1ccccc1Cl)c1cccc(F)c1	i	i	i	i	40	?
CN(C)C(=O)[C@H]1[C@H](CO)[C@H]2Cn3c(ccc(-c4ccccc4F)c3=O)[C@@H]1N2C	i	nt	nt	i	nt	nt
Cc1ccc(O)c(N=CC2=C(O)c3ccccc3C2=O)c1	i	i	i	nt	117.1	i
O=C(C[C@@H]1C=C[C@H](NS(=O)(=O)c2ccc(F)cc2)[C@@H](CO)O1)NCc1ccccc1F	nt	nt	nt	i	nt	nt
Cc1cc(O)c(C=O)c2c1C(=O)Oc1c(CO)c(O)c3c(c1O2)C(O)OC3=O (centres undefined)	i	nt	51	nt	nt	i
O=C(/C=C\Nc1ccc(Br)cc1)c1cccnc1	i	i	i	i	38	i
CN(C)CCCNC(=O)C[C@H]1CC[C@H]2[C@@H](COc3ccc(NC(=O)CN(C)C)cc3C(=O)N2C)O1	nt	nt	nt	i	nt	nt
Cc1ccccc1-c1cnc2c(c1)C(=O)N([C@@H](C)CO)C[C@H](C)[C@H](CN(C)CC1CCCCC1)O2	i	nt	nt	i	nt	nt
CSc1ncccc1C(=O)OCc1ccccc1	i	i	i	46.7	nt	i
NC(=O)C1=CC2C3C=CC2(O)C(=O)OC3O1 (centres undefined)	136	i	i	i	i	i
CC(OC(=O)c1ccc(-n2cnnn2)cc1)C(=O)Nc1ccccc1F (centres undefined)	i	i	i	i	51.3	i
Cc1cc2sc3nc(=O)n(-c4ccccc4)c(=O)n3c2cc1C	nt	i	nt	i	70.6	nt
N#Cc1c(NC(=O)c2ccccc2)sc2c1CCC2	111	i	i	nt	nt	i
CCc1nnc(NC(=O)c2ccc(NS(=O)(=O)c3ccccc3)cc2)s1	212	i	i	nt	i	nt
Cc1ccnc(SCC(=O)c2ccc(Br)cc2)c1C#N	nt	i	i	i	42.0	i
O=S(=O)(c1ccc(NC(=S)NCc2cccnc2)cc1)N1CCCCC1	i	i	i	i	46.6	nt
C[C@@H]1CN([C@H](C)CO)C(=O)c2cc(C#CC(C)(C)O)cnc2O[C@H]1CN(C)Cc1cccc(F)c1	i	nt	nt	i	nt	nt
c1ccc(C[n+]2c(-c3ccccc3)csc2Nc2ccccc2)cc1	i	i	i	i	i	i
COc1ccc(-c2nc(C(=O)O)cs2)cc1OC	i	i	i	71.4	i	i
SMILES	miR122 inh	NSD2 HMT inh	Dyrk1A ADPGlo	GSIS activator	Wnt bcat act	MITF act
COc1ccc(Cl)cc1C(=O)Nc1cccc(-c2ccc3nncn3n2)c1	nt	i	i	43.0	i	i
O=C(Nc1ccc([N+](=O)[O-])cc1Cl)c1cccc([N+](=O)[O-])c1	i	i	nt	i	i	nt
O=C(C[C@H]1CC[C@@H](NC(=O)C2CC2)[C@@H](CO)O1)Nc1nccs1	nt	nt	nt	i	nt	nt
Cc1ccc(C(=O)n2nc(-c3ccccc3)nc2NCc2ccco2)cc1	i	i	i	i	i	i
Cc1cc(O)c(CN(C)C)c2c1C(=O)/C(=C/c1ccco1)O2	nt	i	i	i	i	i
CO[C@@H]1CN(C)C(=O)c2cc(NC(C)=O)ccc2OC[C@@H](C)N(C(=O)CC2CC2)C[C@H]1C	i	nt	nt	nt	nt	nt
O=C(Nc1cccc(Cl)c1)c1cnn2cccnc12	i	i	i	58	nt	89
COc1ccc(-c2cc3nc(C)cc(C)n3n2)cc1	i	i	i	nt	i	i
Cc1cccc2c1OCC/C2=N\NC(=O)COc1ccccc1Cl	i	i	i	i	nt	95

Screening results deposited in PubChem BioAssay by Broad Institute.
